In PubChem BioAssay (Tox21):
Several values for one entry are separate records, joined by “and”; a condition that tells them apart may be missing. Identical values can stand only once. Records with an inconclusive call do not appear. A call without a number means that no potency is given here. Activity calls are given as the source filed them. The call rests on the fitted dose curve; in most records, active means well fitted cell-killing curve with a large enough effect in the repeat runs; inconclusive means weak or mixed curves, or effect the other way; inactive means flat fitted curve, though single readings scatter.

What was measured:
[1] = cAMP Responsive Elements (CRE) small molecule antagonists, cell-based qHTS assay: qHTS cell viability counter screen (AID 2060913); settings: CRE-bla HEK293T viability, CellTiter-Glo luminescence, 5 h; series mostly up to 92.4 µM; further: nearly all actives have a fitted effect of over 40% in size
Outline: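 Steps: cells plated and held 18 hrs at 37 C/5% CO2; compounds and NKH477 (0.25 uM final) added; 3 hrs incubation; reporter substrate read; CellTiter-Glo added to measure cytotoxicity by luminescence.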

[2] = cAMP Responsive Elements (CRE) small molecule agonists, cell-based qHTS assay: qHTS cell viability counter screen (AID 2060914); settings: CRE-bla HEK293T viability, CellTiter-Glo luminescence, 5 h; series mostly up to 92.4 µM; further: nearly all actives have a fitted effect of over 50% in size
Outline: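 In the same wells as the reporter read, viability of CRE-bla HEK 293T cells was quantified by CellTiter-Glo luminescence after a 3 h compound exposure.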
Potency means the concentration at half of the fitted maximal effect.

Compound | Potency [1] | Potency [2]
COC(=O)c1ccccc1C(=O)OC | inactive | inactive
CN(C)C1CCCCC1 | inactive | inactive
O=S(=O)(O)C(F)(F)C(F)(F)C(F)(F)C(F)(F)F | inactive | inactive
CON(C)C(=O)Nc1ccc(Br)c(Cl)c1 | inactive | inactive
CN1C[C@H](C(=O)N[C@]2(C)O[C@@]3(O)[C@@H]4CCCN4C(=O)[C@H](Cc4ccccc4)N3C2=O)C=C2c3cccc4[nH]cc(c34)C[C@H]21 | inactive | inactive
CCCCN(CCCC)C(=S)[S-].CCCCN(CCCC)C(=S)[S-].[Ni+2] | inactive | inactive
C[C@]12C=CC3=C4CCC(=O)C=C4CC[C@H]3[C@@H]1CC[C@@H]2O | inactive | inactive
C/C=C/C=O | inactive | inactive
CC(C)(C)NCC(O)c1cc(Cl)c(N)c(Cl)c1 (stereo not drawn) | inactive | inactive
COc1ccc(C(CN(C)C)C2(O)CCCCC2)cc1 (stereo not drawn) | inactive | inactive
NC(=O)CN1CCCC1=O | inactive | inactive
O=C(O)C(Cl)(Cl)Br | inactive | inactive
BrCC(Br)(Br)Br | inactive | inactive
NN=C(N)N | inactive | inactive
CC(=O)[O][Hg][c]1ccccc1 | 12.1 µM (active) and 12.2 µM (active) and 16.8 µM (active) | 10.8 µM (active) and 13.7 µM (active)
C=C(C)CCl | inactive | inactive
CCOC(=O)OC1=C(c2cc(C)ccc2C)C(=O)NC12CCC(OC)CC2 (stereo not drawn) | inactive | inactive
ClC(Cl)=C(Cl)Cl | inactive | inactive
Cc1cnc[nH]1 | inactive | inactive
